According to the supplement of paper PMC11732987, “Enantioselective OTUD7B fragment discovery through chemoproteomics screening and high-throughput optimisation” (Communications Chemistry, 2025):

How the values were obtained:
Experiment in all cases: log2 ratio of Biotin-Ahx-Ub-VS probe labelling (fragment/DMSO); higher = less target engagement (more negative = stronger competition), active = hit call of the paper (q ≤ 0.05, log2 ratio ≤ -1)
Conditions in all cases: compound concentration: 200 uM; treatment time: 3 h
USP19 = biological target: T1, USP19 (UniProt O94966)
T1 sequence (whole entry): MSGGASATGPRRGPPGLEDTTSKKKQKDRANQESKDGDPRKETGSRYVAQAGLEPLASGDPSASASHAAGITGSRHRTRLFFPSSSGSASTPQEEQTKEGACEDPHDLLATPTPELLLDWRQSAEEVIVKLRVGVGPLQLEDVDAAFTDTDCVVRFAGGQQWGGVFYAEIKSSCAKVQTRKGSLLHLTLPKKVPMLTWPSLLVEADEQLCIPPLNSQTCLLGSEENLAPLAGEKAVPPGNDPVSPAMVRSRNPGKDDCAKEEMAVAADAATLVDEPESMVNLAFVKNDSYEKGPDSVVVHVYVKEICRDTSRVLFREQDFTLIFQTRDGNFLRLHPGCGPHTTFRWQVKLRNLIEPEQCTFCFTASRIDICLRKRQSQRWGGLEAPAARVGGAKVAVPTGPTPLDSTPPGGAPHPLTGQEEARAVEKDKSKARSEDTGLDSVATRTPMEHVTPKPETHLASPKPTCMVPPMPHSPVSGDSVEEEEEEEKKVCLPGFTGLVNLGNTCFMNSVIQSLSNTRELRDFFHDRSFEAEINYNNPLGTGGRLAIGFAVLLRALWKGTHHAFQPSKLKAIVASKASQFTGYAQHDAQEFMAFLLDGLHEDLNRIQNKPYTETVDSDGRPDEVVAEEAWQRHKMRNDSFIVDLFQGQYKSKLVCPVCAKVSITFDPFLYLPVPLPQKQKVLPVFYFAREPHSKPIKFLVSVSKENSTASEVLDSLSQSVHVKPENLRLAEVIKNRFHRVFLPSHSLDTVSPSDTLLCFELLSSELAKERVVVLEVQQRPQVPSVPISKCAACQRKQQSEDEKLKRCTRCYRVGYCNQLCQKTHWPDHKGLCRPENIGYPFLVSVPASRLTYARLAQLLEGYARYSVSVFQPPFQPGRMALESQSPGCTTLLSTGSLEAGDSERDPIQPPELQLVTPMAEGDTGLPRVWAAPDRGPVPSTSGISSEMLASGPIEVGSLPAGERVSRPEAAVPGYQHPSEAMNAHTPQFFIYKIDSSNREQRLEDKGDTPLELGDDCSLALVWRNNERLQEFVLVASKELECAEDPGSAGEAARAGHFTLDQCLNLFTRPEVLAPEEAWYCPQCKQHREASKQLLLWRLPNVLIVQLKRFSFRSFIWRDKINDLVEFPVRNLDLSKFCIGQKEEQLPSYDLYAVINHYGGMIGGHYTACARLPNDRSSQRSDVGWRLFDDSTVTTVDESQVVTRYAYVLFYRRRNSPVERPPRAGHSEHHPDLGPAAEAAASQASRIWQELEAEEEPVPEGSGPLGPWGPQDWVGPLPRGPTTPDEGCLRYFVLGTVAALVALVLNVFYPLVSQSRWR
Summary of the method: (§1)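 Labelling with Biotin-Ahx-Ub-VS (0.5 µM final, 1 h) followed a 3 h triplicate treatment of HEK293T lysate (495 µg per sample, Tris/CHAPS/IGEPAL buffer with protease inhibitors) with fragment at 200 µM or vehicle. Labelled DUBs were NeutrAvidin-enriched, digested with LysC and trypsin, and run by diaPASEF LC-MS/MS. The values, average log2 fragment/vehicle ratios by unpaired t-test, come from global-median-normalised Spectronaut label-free quantities. Proteins with ≥2 unique peptides were used.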

USP24 = USP24 (UniProt Q9UPU5)
Summary of the method: as §1

USP25 = biological target: T2, USP25 (UniProt Q9UHP3)
T2 sequence (whole entry): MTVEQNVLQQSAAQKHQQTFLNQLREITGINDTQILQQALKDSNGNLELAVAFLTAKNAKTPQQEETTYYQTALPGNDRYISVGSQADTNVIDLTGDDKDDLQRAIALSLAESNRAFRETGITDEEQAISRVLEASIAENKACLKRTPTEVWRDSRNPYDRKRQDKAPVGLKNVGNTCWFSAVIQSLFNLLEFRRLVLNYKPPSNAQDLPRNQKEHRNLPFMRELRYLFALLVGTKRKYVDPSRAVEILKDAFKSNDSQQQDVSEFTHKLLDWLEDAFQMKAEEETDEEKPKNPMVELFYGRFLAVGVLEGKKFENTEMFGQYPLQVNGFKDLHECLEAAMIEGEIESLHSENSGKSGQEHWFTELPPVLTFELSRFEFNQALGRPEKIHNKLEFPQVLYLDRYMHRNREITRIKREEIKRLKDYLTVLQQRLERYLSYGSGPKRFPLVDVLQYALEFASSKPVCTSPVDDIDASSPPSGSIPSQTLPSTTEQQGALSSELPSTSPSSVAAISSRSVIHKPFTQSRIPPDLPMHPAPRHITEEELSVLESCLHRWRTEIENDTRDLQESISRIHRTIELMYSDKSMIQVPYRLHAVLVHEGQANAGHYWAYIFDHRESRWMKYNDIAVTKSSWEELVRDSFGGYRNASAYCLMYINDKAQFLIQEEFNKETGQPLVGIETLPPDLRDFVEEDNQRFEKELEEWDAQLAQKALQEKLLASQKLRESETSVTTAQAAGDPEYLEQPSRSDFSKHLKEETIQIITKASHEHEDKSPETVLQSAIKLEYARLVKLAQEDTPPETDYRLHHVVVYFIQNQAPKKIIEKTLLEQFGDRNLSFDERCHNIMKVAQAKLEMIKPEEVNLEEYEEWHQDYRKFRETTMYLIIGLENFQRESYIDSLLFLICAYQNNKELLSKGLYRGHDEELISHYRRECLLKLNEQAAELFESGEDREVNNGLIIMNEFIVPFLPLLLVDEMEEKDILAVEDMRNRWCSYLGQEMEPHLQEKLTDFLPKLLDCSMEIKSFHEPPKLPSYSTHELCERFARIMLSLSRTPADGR
Summary of the method: as §1

USP28 = biological target: T3, USP28 (UniProt Q96RU2)
T3 sequence (whole entry): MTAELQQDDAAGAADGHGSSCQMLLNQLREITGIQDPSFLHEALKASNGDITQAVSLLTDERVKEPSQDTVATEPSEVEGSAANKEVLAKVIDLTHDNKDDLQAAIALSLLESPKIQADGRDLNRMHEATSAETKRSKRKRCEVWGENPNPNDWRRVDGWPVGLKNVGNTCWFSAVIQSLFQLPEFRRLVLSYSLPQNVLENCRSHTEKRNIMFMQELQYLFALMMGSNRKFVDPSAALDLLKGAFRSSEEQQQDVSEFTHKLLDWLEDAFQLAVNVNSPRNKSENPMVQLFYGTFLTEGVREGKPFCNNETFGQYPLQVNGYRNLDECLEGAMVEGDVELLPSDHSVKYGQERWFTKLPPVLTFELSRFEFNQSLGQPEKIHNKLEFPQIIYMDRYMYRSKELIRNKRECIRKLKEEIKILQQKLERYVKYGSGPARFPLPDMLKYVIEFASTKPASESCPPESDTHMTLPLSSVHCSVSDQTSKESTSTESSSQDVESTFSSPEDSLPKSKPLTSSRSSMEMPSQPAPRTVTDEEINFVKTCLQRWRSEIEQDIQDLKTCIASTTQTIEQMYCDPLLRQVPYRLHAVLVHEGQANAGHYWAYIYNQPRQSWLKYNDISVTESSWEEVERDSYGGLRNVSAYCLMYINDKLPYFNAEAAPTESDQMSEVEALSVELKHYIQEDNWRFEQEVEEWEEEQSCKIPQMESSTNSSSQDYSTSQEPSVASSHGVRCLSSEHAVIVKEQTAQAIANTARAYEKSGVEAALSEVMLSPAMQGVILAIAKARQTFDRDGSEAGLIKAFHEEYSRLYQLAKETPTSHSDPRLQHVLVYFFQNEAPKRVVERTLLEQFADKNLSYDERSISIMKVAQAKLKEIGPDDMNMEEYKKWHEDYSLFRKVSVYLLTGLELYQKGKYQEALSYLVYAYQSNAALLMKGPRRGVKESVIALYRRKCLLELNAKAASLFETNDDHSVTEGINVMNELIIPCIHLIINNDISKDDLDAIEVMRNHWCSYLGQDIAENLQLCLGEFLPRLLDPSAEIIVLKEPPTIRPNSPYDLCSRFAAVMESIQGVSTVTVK
Summary of the method: as §1

Measured: log2 ratio of Biotin-Ahx-Ub-VS probe labelling

Chain of USP24 (Q9UPU5 whole entry): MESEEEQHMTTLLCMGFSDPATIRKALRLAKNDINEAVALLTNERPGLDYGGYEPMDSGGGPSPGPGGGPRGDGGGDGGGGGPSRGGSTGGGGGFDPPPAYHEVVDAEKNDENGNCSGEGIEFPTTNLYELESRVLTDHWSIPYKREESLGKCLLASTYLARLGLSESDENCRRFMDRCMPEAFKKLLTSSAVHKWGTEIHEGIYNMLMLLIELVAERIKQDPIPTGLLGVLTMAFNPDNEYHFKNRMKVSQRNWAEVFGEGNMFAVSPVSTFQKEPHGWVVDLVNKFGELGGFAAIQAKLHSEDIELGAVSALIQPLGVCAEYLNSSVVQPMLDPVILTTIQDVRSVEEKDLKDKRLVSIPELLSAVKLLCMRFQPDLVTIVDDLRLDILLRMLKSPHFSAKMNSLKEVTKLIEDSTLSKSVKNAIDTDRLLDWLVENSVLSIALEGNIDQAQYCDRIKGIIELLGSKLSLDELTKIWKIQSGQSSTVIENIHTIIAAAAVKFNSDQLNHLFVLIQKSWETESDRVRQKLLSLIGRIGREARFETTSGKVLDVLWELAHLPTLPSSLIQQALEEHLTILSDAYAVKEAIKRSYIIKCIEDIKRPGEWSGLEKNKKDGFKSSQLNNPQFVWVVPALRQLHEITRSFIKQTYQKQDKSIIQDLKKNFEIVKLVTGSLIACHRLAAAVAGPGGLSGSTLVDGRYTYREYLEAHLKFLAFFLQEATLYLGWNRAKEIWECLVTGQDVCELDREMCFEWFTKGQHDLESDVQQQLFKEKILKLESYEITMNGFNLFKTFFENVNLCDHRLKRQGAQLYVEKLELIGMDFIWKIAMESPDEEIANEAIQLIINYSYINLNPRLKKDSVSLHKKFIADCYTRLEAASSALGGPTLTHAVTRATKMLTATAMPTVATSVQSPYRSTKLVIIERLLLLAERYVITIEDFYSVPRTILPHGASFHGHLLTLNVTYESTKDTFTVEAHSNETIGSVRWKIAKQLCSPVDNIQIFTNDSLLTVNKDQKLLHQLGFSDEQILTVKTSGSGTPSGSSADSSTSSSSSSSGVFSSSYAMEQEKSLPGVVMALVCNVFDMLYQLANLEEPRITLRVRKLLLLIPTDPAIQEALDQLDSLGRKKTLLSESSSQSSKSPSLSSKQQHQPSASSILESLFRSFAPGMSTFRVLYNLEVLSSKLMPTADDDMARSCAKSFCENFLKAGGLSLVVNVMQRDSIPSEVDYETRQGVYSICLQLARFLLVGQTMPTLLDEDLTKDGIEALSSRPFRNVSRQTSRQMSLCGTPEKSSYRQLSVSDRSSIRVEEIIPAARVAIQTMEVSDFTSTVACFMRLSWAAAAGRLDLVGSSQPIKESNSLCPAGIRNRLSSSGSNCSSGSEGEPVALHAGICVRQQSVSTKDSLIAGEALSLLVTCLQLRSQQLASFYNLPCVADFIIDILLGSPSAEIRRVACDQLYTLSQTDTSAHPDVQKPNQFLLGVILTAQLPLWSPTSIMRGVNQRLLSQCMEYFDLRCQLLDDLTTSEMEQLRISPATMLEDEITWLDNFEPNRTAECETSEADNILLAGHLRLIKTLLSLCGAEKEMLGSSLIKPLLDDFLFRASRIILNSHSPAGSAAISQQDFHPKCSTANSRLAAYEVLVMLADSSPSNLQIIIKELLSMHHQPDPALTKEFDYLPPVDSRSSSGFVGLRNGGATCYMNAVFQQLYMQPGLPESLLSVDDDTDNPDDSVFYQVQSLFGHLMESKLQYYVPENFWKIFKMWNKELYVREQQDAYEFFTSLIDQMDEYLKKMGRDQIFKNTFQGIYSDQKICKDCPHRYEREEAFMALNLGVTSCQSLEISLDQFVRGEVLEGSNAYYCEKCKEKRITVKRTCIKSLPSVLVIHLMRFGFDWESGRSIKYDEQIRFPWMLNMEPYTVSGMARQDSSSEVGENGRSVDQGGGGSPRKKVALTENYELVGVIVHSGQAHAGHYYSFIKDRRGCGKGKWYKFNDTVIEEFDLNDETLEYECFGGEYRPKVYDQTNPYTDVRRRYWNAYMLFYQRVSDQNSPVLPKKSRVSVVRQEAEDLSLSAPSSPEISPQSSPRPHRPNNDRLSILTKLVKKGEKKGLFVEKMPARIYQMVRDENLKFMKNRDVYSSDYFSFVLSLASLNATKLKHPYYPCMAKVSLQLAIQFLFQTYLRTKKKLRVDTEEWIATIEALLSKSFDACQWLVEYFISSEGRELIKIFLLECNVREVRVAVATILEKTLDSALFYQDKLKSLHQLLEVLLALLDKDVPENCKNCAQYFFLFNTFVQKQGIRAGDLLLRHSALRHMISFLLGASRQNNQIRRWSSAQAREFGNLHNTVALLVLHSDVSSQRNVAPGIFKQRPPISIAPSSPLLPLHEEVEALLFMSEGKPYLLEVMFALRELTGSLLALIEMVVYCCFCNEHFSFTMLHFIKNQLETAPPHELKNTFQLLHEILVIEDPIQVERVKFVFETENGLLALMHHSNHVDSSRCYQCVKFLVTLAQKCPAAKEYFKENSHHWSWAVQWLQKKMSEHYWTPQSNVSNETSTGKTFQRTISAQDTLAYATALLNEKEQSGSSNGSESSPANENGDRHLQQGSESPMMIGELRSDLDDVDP

Cc1cccc(N2CCC(NC(=O)CCl)C2=O)c1 (centres undefined)
inactive: USP19 -0.0964 | USP24 -0.149 | USP25 -0.421 | USP28 -0.475
